# Only a selection was taken, and hits are over-represented in it overall.
# Tb PYK inh = qHTS of Trypanosoma Brucei Inhibitors. pyruvate kinase (Trypanosoma brucei), Q57TT1. TbPYK enzyme, Kinase-Glo Plus ATP luminescence, 45 min. Potency, µM (highest dose often 76.8 µM), for inactives: top-dose activity, negative = inhibition, actives largely listed as inhibitors. 410,000 compounds, 0.12% hits. AID 624173, 2012; further: potency means the concentration at half of the fitted maximal effect; on the % scale 0 is the no-effect control and ±100 the full control effect; nearly all actives have a fitted effect of over 50% in size
#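 Assay buffer: 50 mM TEA pH 7.2, 100 mM KCl, 10 mM MgCl2, 0.05% BSA, 0.01% Tween-20. Pyruvate kinase from T. brucei plus substrate met compound, then ADP (130 uM final). Luminescence was read post 45 min RT.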
# Shiga inhibitor = A qHTS for Small Molecule Inhibitors of Shiga Toxin; 290,000 compounds, 9.2% hits; inhibition, % at 38.7 µM; Vero cells, Shiga toxin protein synthesis inhibition reporter; in the data active means inhibition mostly above about 28%, no sharp cut-off; inactive means mostly below about 43%; further: 0% is about no effect
# Giardia FBPA inh = qHTS Assay for Inhibitors of Fructose-1,6-bisphosphate Aldolase from Giardia Lamblia. A8B2U2. purified Giardia FBPA. Potency, µM (doses to about 59.6 µM), inactives show top-dose activity, negative = inhibition, actives largely listed as inhibitors. 290,000 compounds, 0.71% hits; further: potency means the concentration at half of the fitted maximal effect; on the % scale 0 is the no-effect control and ±100 the full control effect; nearly all actives have a fitted effect of over 55% in size
# Target sequence (A8B2U2 whole entry, looked up): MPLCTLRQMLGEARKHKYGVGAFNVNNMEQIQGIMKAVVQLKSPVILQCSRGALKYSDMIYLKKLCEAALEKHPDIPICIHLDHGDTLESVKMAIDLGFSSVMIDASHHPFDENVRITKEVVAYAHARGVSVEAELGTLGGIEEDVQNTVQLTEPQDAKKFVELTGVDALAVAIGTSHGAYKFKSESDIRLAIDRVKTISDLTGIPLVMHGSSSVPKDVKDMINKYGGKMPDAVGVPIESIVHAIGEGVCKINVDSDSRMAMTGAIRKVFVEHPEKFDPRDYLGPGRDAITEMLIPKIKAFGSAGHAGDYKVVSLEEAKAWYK
#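 Giardia FBPA (40 nM reagent) was preincubated 10 min at RT with compound (up to 57.5 uM final), then substrate plus GAPDH/TPI/NAD/arsenate coupling system with diaphorase/resazurin was added; resorufin fluorescence (525/598 nm) was read after 20 min.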
# Sm TGR inh = qHTS Assay for the Inhibitors of Schistosoma Mansoni Peroxiredoxins | 360,000 compounds, 3% hits | Schistosoma mansoni thioredoxin glutathione reductase (TGR), Q962Y6 | Potency, µM (top dose mostly 114 µM), without a hit: at the highest dose activity change, negative = inhibition, usual class: inhibitors | purified TGR, DTNB reduction, TNB absorbance 405 nm | AID 485364, 2010; further: potency means the concentration at half of the fitted maximal effect; on the % scale 0 is the no-effect control and ±100 the full control effect; nearly all actives have a fitted effect of over 60% in size
#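 First, TGR (20 nM dispensed) and NADPH were mixed with compound. Second, a 15 min room-temperature incubation followed. Third, further NADPH and then DTNB were added to start the reaction. Finally, TNB absorbance was monitored kinetically.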
# LmPK inh = qHTS Assay for Inhibitors of Leishmania Mexicana Pyruvate Kinase (LmPK); Q27686; Potency, µM (doses to about 57.5 µM), without a hit: top-dose activity change, negative = inhibition, most hits filed as inhibitors; purified LmPK, Kinase-Glo ATP luminescence, 1 h; 290,000 compounds, 0.37% hits; further: potency means the concentration at half of the fitted maximal effect; on the % scale 0 is the no-effect control and ±100 the full control effect
#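 ATP generated from ADP (0.1 mM) and PEP (0.5 mM) by 0.1 nM LmPK over 1 h at room temperature (pH 7.2 imidazole buffer) was detected by coupled luciferase luminescence. Values were normalized to uninhibited and no-enzyme wells.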
# Cycloheximide cs = Cycloheximide Counterscreen for Small Molecule Inhibitors of Shiga Toxin; 300,000 compounds, 12% hits; cell reporter, cycloheximide protein synthesis inhibition counterscreen; max response, %; in the data active means max response mostly above about 13%, no sharp cut-off; inactive means mostly below about 14%; further: read at 38.3 µM for the half of the compounds with a filed dose; 0% is about no effect
# Starred values were filed as active, the others as inactive; ? = inconclusive; / = no result given; [ ] = remark or other dose. Unless noted, the call rests on the fitted dose curve; in most records, active means well fitted curve in the direction sought with a large enough effect; inconclusive means small, poorly fitted or top-dose-only effect, or another doubt; inactive means no such curve, though single readings can be large; an effect the other way counts as inactive or inconclusive.
SMILES,Tb PYK inh,Shiga inhibitor,Giardia FBPA inh,Sm TGR inh,LmPK inh,Cycloheximide cs
CC(=O)C1=C(O)C(=O)N(c2ccccn2)C1c1ccc(Cl)cc1 (stereo not drawn),1%,66*,13%,?,2%,27*
Cc1ccc(-n2nc(CO)c(C(=O)NCc3cccnc3)n2)cc1C,1%,/,/,0%,/,/
O=C(NC(=S)Nc1ccccc1Br)C1CCCCC1,-2%,/,/,/,/,/
CC(=O)c1cccc(OCCCOc2cccc3cccnc23)c1,-1%,20,-4%,1%,-1%,19*
Cc1ccc(S(=O)(=O)n2c(N)nc3ccccc32)cc1,4%,/,0%,4%,2%,-2
Cc1cccc(C(=O)OC(C)CN2CCOCC2)c1 (stereo not drawn),-2%,69,0%,8%,12%,28*
Cc1cc(C)n2ncc(/C(N)=N/OC(=O)Nc3ccccc3)c2n1,8%,16,?,-8%,-12%,9.6*
Cc1ccc([N+](=O)[O-])c(OCCCN2C(=O)NC(C)(C)C2=O)c1,6%,57,14%,20%,4%,19*
Cc1cccc(N2CCN(C(=O)Cn3ncc4c([nH]c5ccccc54)c3=O)CC2C)c1 (stereo not drawn),-8%,/,/,30%,/,/
Cc1c(Br)c(=O)oc2c(Br)c(O)ccc12,-2%,41,-10%,13%,-4%,11
Cc1ccc(NC(=O)Cn2c(=O)n(Cc3nc(C)no3)c(=O)c3cc4c(cc32)OCO4)c(Cl)c1,4%,/,/,3%,/,/
C/C(=N/NC(=O)c1cc(C(C)C)[nH]n1)c1cccs1,-3%,39,-1%,7%,?,16
CCOC(=O)/C(C#N)=C/N=c1ccc(C)cn1C,-7%,68*,-8%,16%,3%,51*
COc1ccc(CCNC(=O)c2cnn(-c3ccc(F)cc3)c2C2CCN(C(=O)OC(C)(C)C)CC2)cc1OC,-3%,/,/,-4%,/,/
CN(CC(=O)NC(=O)NCc1ccccc1)CC(=O)Nc1ccc(Cl)c(Cl)c1,-7%,/,/,3%,/,/
CC1CCN(c2oc(-c3ccco3)nc2S(=O)(=O)c2ccccc2)CC1,-1%,12,/,-7%,-4%,1
COc1cccc(N2CCN(c3ccc([N+](=O)[O-])cn3)CC2)c1,1%,-13,6%,7%,6%,-4
COc1ccc(CCN(C)Cc2c(O)ccc3cc(Br)ccc23)cc1OC,-8%,6,-9%,4µM*,10%,-2
Cc1cc(C(=O)NNC(=O)Nc2ccc(Cl)cc2)no1,3%,17,3%,-1%,2%,0
O=C(CSc1ccc(-c2ccccn2)nn1)N1CCCCC1,-9%,72*,-28%,-7%,-3%,31*
C/C(=N\OCc1ccccc1C#N)c1cc2ccccc2o1,-3%,71*,-2%,2%,0%,36*
COc1cccc(-c2nnc3n(Cc4ccccc4Cl)c(=O)c4ccccc4n23)c1O,-2%,/,/,3%,/,/
Cn1c(=O)[nH]c(=O)c2c1nc(CN1CCN(c3ccccc3)CC1)n2Cc1c(F)cccc1Cl,-5%,/,/,-7%,/,/
Cc1ccc(-c2cc(-c3ccc(F)cc3)c(C#N)c(N)n2)o1,?,-7,?,20µM*,-21%,0
CCCCNc1oc(-c2ccc(OC)cc2)nc1S(=O)(=O)c1ccccc1,-1%,7,-8%,32µM*,10%,11
SMILES,Tb PYK inh,Shiga inhibitor,Giardia FBPA inh,Sm TGR inh,LmPK inh,Cycloheximide cs
O=C(Cn1c(=O)nc(-c2ccccc2)c2ccccc21)NCc1ccc(Cl)cc1,2%,/,/,4%,/,/
CSc1nc(N)nc2c1ncn2CC(=O)NCCCN1CCCC1=O,0%,/,/,/,/,/
Nc1ccc2ccc3cccc[n+]3c2c1,-8%,/,-24%,32µM*,-6%,-2
CCC(=O)Nc1ccc(Cl)c(NC(=S)NC(=O)c2cc3ccccc3o2)c1,1%,72*,5%,-7%,-1%,52*
Oc1ccccc1Oc1ncc(Br)c(Cl)n1,2%,3,-5%,35µM*,-1%,5
Cc1ccc(N(C)S(=O)(=O)c2ccc(-c3coc(C)n3)cc2)cc1,-1%,/,/,1%,/,/
Cc1nc2cnc(Oc3ccccc3)nc2n(CCC#N)c1=O,0%,/,-5%,/,/,/
CC#CCOCC/C=C1/c2ccccc2C(OC)C1C (stereo not drawn),/,/,-1%[12.9 µM],/,/,/
Cc1ccc(-n2cc(CNCCN3CCOC3=O)c(-c3cccc(C)c3)n2)cc1,10%,54*,2%,22µM*,0%,16*
Cc1nc(-c2ccc(S(=O)(=O)Oc3ccccc3Cl)s2)cs1,2%,33*,-11%,-2%,-4%,26*
Cc1cccc(NC(=S)NC(=O)c2ccc(Br)o2)c1C,-4%,32,-7%,?,0%,1
CCOC(=O)c1sc(Nc2nc3c(F)cccc3s2)cc1C,-10%,72*,-8%,-3%,-3%,38*
O=C(N/N=C/c1cn(-c2ccccc2)nc1-c1cc2ccccc2o1)c1ccncc1,0%,132*,3%,-2%,0%,85*
CCOc1ccc(NC(=O)CSc2nnc(C3CC3)n2C)cc1,-9%,2,0%,/,-2%,-1
COc1cc([N+](=O)[O-])ccc1N/C=C/C(=O)c1cccs1,-26%,60*,2%,-4%,?,27*
COc1ccc(OC(=O)Nc2ccccc2)cc1,-5%,98*,-1%,-1%,?,32*
C/C=C/c1ccc2c(c1)OCO2,2%,/,4%,-8%,/,/
Cc1ccc(NS(=O)(=O)c2ccccc2)c(C)c1,/,-6,/,/,/,-5
O=C(Oc1ccc(-c2cnc3ccccc3n2)cc1)c1ccc(Cl)c([N+](=O)[O-])c1,-6%,48*,-6%,2%,0%,37*
CCN(CC)S(=O)(=O)c1cccc(NC(=O)c2cc3ccccc3o2)c1,4%,55*,-2%,8%,4%,22
Cc1cc(Cl)ccc1NC(=S)N1CCOCC1,-2%,2,0%,-8%,3%,-2
CCOC(=O)C1(Cc2cccc(Cl)c2)CCCN(C(=O)CCN2CCCC2=O)C1 (stereo not drawn),/,31,/,0%,-10%,25*
COc1ccc(C(=O)NCC(c2cccnc2)N2CCc3ccccc32)cc1 (stereo not drawn),-10%,/,/,0%,/,/
CCCCC[C@H](O)/C=C/[C@H]1OC(=O)C[C@H](O)[C@@H]1C/C=C\CCCC(=O)O,/,/,2%,/,/,/
O=[N+]([O-])c1ccc(S(=O)(=O)N2CCn3cccc3C2c2ccccc2F)cc1 (stereo not drawn),4%,/,/,35µM*,/,/

# Assay outcomes (PubChem)
